Our source for the outcome and AC50 values is PubChem BioAssay (EPA / NIEHS).

Experiment [1] is described as follows: ATG_CRE_CIS: Attagene CIS-FACTORIAL HepG2 Assay for human cAMP Responsive Element (CRE) binding protein 3 (AID 2282926). The following applies: HepG2 CRE cis-reporter, Attagene multiplexed mRNA; actives raise or lower the signal. A digest of the protocol:
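Transfected HepG2 were treated for 24 hours, then RNA was extracted and reporter cDNA amplified with sequence-specific primers. Labelled fragments were separated by capillary electrophoresis, and the CRE signal was fitted bidirectionally with DMSO as baseline.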

Experiment [2] can be described thus: ATG_DR4_LXR_CIS: Attagene CIS-FACTORIAL HepG2 Assay for human Liver X Receptor (LXR), DR4 submotif (AID 2282929). The following applies: HepG2 Attagene DR4 cis-reporter, mRNA transcription; actives raise or lower the signal. A digest of the protocol:
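DR4 cis-reporter in HepG2, 24 h exposure. Detection: RT-PCR, 6-FAM labelling, CE fragment analysis. Endpoint fitted bidirectionally, DMSO = baseline.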

Experiment [3] can be described thus: ATG_AP_1_CIS: Attagene CIS-FACTORIAL HepG2 Assay for human Activator Protein 1 (AP-1) (AID 2282931). The note with it: HepG2 Attagene cis-factorial AP-1 reporter mRNA; actives raise or lower the signal. An outline of the steps: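 Cis-regulated reporter units transiently expressed in HepG2 report endogenous transcription-factor activity. Signal: reporter mRNA at 24 h, via RT-PCR and fluorescent capillary electrophoresis. Endpoint derived by bidirectional fitting, DMSO as negative control.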

Experiment [4] addresses Hepatocyte nuclear factor 3-beta (Homo sapiens) (UniProt Q9Y261). In words: ATG_FoxA2_CIS: Attagene CIS-FACTORIAL HepG2 Assay for human Forkhead box A2 (FOXA2) (AID 2282942). The note with it: HepG2 cis-reporter transcription factor activity, 24 h; actives raise or lower the signal. A digest of the protocol: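 Measured: reporter mRNA induction or loss in HepG2 transiently carrying multiple cis-regulated reporter units, 24 h after dosing. Quantified by RT-PCR plus capillary electrophoresis, normalised to DMSO.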

Experiment [5] concerns the target Heat shock factor protein 1 (Homo sapiens) (UniProt Q00613). The experiment is described as follows: ATG_HSE_CIS: Attagene CIS-FACTORIAL HepG2 Assay for human Heat Shock Transcription Factor 1 (HSE) (AID 2282953). The following applies: HepG2 HSE cis-reporter, Attagene RNA transcription; actives raise or lower the signal. An outline of the steps:
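HepG2 cells transiently transfected with multiple reporter transcription units under cis-regulatory promoter control, measuring endogenous transcription factor activity. After 24 h chemical exposure, reporter mRNA quantified by RT-PCR, fluorescent labelling, HpaI digestion and capillary electrophoresis; bidirectional fit versus DMSO.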

Experiment [6] can be described thus: ATG_RORE_CIS: Attagene CIS-FACTORIAL HepG2 Assay for human RAR-related Orphan Receptor Element (RORE) (AID 2282959). The note with it: HepG2 Attagene cis-factorial RORE reporter, mRNA; actives raise or lower the signal. An outline of the steps: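 Transiently transfected HepG2 reporter cells were treated 24 h. Reporter transcripts were detected by RT-PCR and capillary electrophoresis, with bidirectional fitting against DMSO.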

For experiment [7], the target named is Nuclear respiratory factor 1 (Homo sapiens) (UniProt Q16656). The experiment is described as follows: ATG_NRF1_CIS: Attagene CIS-FACTORIAL HepG2 Assay for human Nuclear Respiratory Factor 1 (NRF1) Orphan Gene (AID 2282987). The note with it: HepG2 NRF1 cis-element reporter, Attagene multiplex; actives raise or lower the signal. A digest of the protocol: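 Using DMSO as baseline, gain- or loss-of-signal was fitted for reporter mRNA levels in HepG2 cells transiently transfected with cis-regulated reporter units. Samples were taken 24 h after dosing and read by RT-PCR with capillary electrophoresis.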

Experiment [8] in a line: ATG_NFI_CIS: Attagene CIS-FACTORIAL HepG2 Assay for human Nuclear Factor I (NFI) (AID 2282989). The note with it: HepG2 cis-regulatory reporter, NFI response element transcription; actives raise or lower the signal. A digest of the protocol: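 HepG2 cells transiently transfected with cis-element-driven multiplexed reporter transcription units, dosed for 24 h. Reporter mRNA quantified by RT-PCR, fluorescent labelling, HpaI digestion and capillary electrophoresis; bidirectional fit versus DMSO baseline.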

The nature of experiment [9]: ATG_NRF2_ARE_CIS: Attagene CIS-FACTORIAL HepG2 Assay for human Nuclear Factor Erythroid 2 Related Factor 2 (NFR2) response to Antioxidant Response Elements (ARE) (AID 2282992).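 For AC50: reporter mRNA level measured by RT-PCR and capillary electrophoresis fluorescence.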 The following applies: HepG2 Attagene ARE/NRF2 reporter, transcription factor activity; actives raise or lower the signal. An outline of the steps: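 HepG2 cells transiently transfected with multiplexed cis-regulated reporter transcription units measure endogenous transcription factor activity. Reporter mRNA at 24 h is quantified by RT-PCR, fluorescent labelling and capillary electrophoresis, with bidirectional fitting relative to DMSO.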

The target in experiment [10] is Cellular tumor antigen p53 (Homo sapiens) (UniProt P04637). The experiment is described as follows: ATG_p53_CIS: Attagene CIS-FACTORIAL HepG2 Assay for human p53 Transcription Factor (AID 2282994). The note with it: HepG2 p53 cis-element reporter, Attagene mRNA; actives raise or lower the signal. A digest of the protocol: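 HepG2 cells transiently transfected with multiplexed cis-regulated reporter transcription units read endogenous TF activity. After 24 h compound exposure, reporter mRNA was quantified by RT-PCR, fluorescent labelling, HpaI digestion and capillary electrophoresis; bidirectional fits versus DMSO baseline.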

Experiment [11] can be described thus: BSK_3C_TissueFactor: BioMAP Diversity Plus: 3C Assay for Tissue Factor Biomarker Activity (AID 2282997). The note with it: BioMAP 3C HUVEC, tissue factor biomarker readout; actives raise or lower the signal. A digest of the protocol:
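Endothelial monolayers (human umbilical vein, primary) are dosed, incubated 24 h, and assayed for Tissue Factor by ELISA; DMSO serves as negative control for bidirectional fitting.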

Read-out in experiment [12]: Interleukin-8 (IL8), CXCL8 (gene 3576)
The experiment is described as follows: BSK_3C_IL8: BioMAP Diversity Plus: 3C Assay for Interleukin-8 (IL8) Biomarker Activity (AID 2283020). The note with it: primary human endothelial cells (HUVEC); actives raise or lower the signal. A digest of the protocol:
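Human vascular endothelial cells (umbilical vein) in the 3C system; IL-8 level detected by ELISA at 24 h post-dose, with DMSO as baseline.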

Read-out in experiment [13]: Thrombomodulin, THBD (gene 7056)
In words: BSK_3C_Thrombomodulin: BioMAP Diversity Plus: 3C Assay for Thrombomodulin Biomarker Activity (AID 2283029). The note with it: primary human endothelial cells (HUVEC); actives raise or lower the signal. A digest of the protocol:
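Thrombomodulin ELISA, human primary HUVEC, 24 h post-dose; data fitted in both directions relative to DMSO.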

Read-out in experiment [14]: Urokinase-type plasminogen activator receptor (uPAR), PLAUR (gene 5329)
The experiment is described as follows: BSK_4H_uPAR: BioMAP Diversity Plus: 4H Assay for Urokinase-type plasminogen activator receptor (uPAR) Biomarker Activity (AID 2283030). The following applies: primary human endothelial cells (HUVEC); actives raise or lower the signal. A digest of the protocol:
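Endpoint derived via bidirectional curve fitting against DMSO baseline; readout was ELISA detection of uPAR on umbilical vein endothelial cells at 24 h post-treatment, with SRB-stained parallel cultures assessing cytotoxicity.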

Read-out in experiment [15]: Monokine induced gamma interferon (MIG), CXCL9 (gene 4283)
The experiment is described as follows: BSK_CASM3C_MIG: BioMAP Diversity Plus: CASM3C Assay for Monokine induced gamma interferon (MIG) Biomarker Activity (AID 2283048).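 Note: MIG protein level measured by ELISA.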 The following applies: primary human coronary artery smooth muscle cells; actives raise or lower the signal.

Read-out in experiment [16]: serum amyloid A (SAA), SAA1 (gene 6288)
The experiment is described as follows: BSK_CASM3C_SAA: BioMAP Diversity Plus: CASM3C Assay for serum amyloid A (SAA) Biomarker Activity (AID 2283049).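 Note: SAA protein level quantified by ELISA.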 The note with it: primary human coronary artery smooth muscle cells; actives raise or lower the signal.

Read-out in experiment [17]: Thrombomodulin, THBD (gene 7056)
In words: BSK_CASM3C_Thrombomodulin: BioMAP Diversity Plus: CASM3C Assay for Thrombomodulin Biomarker Activity (AID 2283051).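 Note: thrombomodulin protein level measured by ELISA 24 h after dosing.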 The following applies: primary human coronary artery smooth muscle cells; actives raise or lower the signal.

Read-out in experiment [18]: Vascular cell adhesion molecule 1 (VCAM1), VCAM1 (gene 7412)
In words: BSK_CASM3C_VCAM1: BioMAP Diversity Plus: CASM3C Assay for Vascular cell adhesion molecule 1 (VCAM1) Biomarker Activity (AID 2283055).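 Note: VCAM-1 protein level quantified by ELISA on the cells.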 The following applies: primary human coronary artery smooth muscle cells; actives raise or lower the signal.

Read-out in experiment [19]: Interleukin-8 (IL8), CXCL8 (gene 3576)
In words: BSK_LPS_IL8: BioMAP Diversity Plus: LPS Assay for Interleukin-8 (IL8) Biomarker Activity (AID 2283078). The following applies: primary human HUVEC with PBMC; actives raise or lower the signal. An outline of the steps: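 In this LPS system, chemical-treated human umbilical vein endothelium/PBMC co-cultures were harvested at 24 h for IL-8 ELISA.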

Read-out in experiment [20]: Monocyte Chemoattractant Protein-1 (MCP1), CCL2 (gene 6347)
The experiment is described as follows: BSK_hDFCGF_MCP1: BioMAP Diversity Plus: hDFCGF Assay for Monocyte Chemoattractant Protein-1 (MCP1) Biomarker Activity (AID 2284285). The note with it: primary human foreskin fibroblasts. A digest of the protocol: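 Human foreskin fibroblasts (hDFCGF system) were exposed to compound and secreted MCP-1 was measured by ELISA after 24 hours. Activity was fitted relative to DMSO. Cytotoxicity was checked by SRB total-protein staining in parallel cultures.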

Several values for one entry are separate records, joined by “and”; a condition that tells them apart may be missing. Equal entries are not always repeated. Where a structure was tested more than once in an assay, its records may differ in their call. Activity calls are given as the source filed them. Rule for the calls: active = hit-call score of the fitted dose curve at least 0.9, where 1 is the maximum; inactive = score below 0.9.

Chain of Nuclear respiratory factor 1 (Homo sapiens) (Q16656 whole entry, looked up): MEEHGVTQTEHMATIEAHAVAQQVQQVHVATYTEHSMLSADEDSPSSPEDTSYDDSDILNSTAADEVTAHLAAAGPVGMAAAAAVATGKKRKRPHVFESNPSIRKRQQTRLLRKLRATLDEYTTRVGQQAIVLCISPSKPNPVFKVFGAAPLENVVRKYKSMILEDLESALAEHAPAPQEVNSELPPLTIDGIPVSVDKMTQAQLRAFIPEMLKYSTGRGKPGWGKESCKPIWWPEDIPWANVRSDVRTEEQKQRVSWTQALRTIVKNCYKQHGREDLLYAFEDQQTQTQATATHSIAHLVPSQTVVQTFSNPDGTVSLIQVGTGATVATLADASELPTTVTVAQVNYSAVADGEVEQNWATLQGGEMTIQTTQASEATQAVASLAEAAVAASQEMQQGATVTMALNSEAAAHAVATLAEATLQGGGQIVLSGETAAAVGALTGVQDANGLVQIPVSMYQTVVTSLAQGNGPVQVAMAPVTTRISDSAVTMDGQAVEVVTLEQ
Chain of Hepatocyte nuclear factor 3-beta (Homo sapiens) (Q9Y261 whole entry, looked up): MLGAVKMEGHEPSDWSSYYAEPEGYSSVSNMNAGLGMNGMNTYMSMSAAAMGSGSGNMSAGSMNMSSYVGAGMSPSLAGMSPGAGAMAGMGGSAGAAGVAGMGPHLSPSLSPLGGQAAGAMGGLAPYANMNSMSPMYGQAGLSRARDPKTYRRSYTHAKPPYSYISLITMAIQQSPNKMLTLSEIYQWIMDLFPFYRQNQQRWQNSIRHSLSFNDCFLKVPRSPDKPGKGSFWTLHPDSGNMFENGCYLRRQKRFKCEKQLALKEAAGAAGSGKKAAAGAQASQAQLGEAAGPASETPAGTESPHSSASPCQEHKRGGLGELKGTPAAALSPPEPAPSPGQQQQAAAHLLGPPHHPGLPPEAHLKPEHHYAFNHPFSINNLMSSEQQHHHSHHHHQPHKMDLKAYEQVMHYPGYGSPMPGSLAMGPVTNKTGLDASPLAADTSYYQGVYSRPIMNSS
Chain of Cellular tumor antigen p53 (Homo sapiens) (P04637 whole entry, looked up): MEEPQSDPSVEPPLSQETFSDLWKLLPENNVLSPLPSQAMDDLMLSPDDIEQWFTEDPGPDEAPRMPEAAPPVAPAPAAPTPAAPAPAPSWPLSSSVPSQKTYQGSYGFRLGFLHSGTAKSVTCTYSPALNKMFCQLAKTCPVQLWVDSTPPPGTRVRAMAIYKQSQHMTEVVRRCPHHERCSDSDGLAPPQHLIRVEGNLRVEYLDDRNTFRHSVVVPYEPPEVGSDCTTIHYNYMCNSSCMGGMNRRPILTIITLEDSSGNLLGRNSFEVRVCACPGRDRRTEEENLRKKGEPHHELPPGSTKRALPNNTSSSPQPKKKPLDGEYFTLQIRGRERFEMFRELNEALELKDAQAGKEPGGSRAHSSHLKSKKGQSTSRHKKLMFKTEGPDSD
Chain of Heat shock factor protein 1 (Homo sapiens) (Q00613 whole entry, looked up): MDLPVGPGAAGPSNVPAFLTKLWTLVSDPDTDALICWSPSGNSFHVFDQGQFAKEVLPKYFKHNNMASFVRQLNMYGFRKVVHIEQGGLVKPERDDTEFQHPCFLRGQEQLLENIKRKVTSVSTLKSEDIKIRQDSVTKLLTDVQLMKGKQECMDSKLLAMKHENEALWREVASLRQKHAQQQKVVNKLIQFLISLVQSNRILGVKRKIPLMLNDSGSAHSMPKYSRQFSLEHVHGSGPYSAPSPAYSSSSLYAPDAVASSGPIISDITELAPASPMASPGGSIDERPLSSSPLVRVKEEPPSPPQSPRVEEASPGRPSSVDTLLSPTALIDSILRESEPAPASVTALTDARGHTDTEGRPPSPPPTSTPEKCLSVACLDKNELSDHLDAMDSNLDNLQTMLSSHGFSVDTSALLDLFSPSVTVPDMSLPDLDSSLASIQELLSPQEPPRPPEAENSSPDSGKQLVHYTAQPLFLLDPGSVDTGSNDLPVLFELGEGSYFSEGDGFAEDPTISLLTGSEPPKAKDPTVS

The term AC50 denotes the midpoint of the concentration-response curve, whichever way the signal moves. As to `CCOC(=O)c1ccccc1`, the result in experiment [1], in experiment [3], in experiment [4], in [5], in experiment [6] and in [7] was inactive. In addition, the outcome in [8], in experiment [9] and in experiment [10] was inactive. Besides, the AC50 in [2] was 128 µM (active).
On to `CC(C)C1OCCN1CCOC(=O)NCCCCCCNC(=O)OCCN1CCOC1C(C)C` (stereo not given), for which the outcome in experiment [11], in [12], in [13], in experiment [14], in experiment [15] and in experiment [16] was inactive. The outcome in experiment [17], in experiment [18], in experiment [19] and in [20] was inactive. Also, the AC50 in [20] is 149 nM (active).
On to `Oc1cccc2ccccc12`, for which the outcome in experiment [1], in [2], in [3], in experiment [4], in [5] and in experiment [6] was inactive. Moreover, the call in experiment [7], in experiment [8], in experiment [10], in experiment [12], in experiment [13] and in experiment [14] was inactive. Further, the outcome in [15], in experiment [16], in [18] and in [19] was inactive. The figures for the half-maximal activity concentration (AC50) in experiment [9], in experiment [11] and in [17] were 4.38 µM (active), 12.1 µM (active) and 5.22 µM (active), respectively.
On to `CC/C=C\CCO`, for which the compound was called inactive in [1], in experiment [2], in [3], in experiment [4], in experiment [5] and in experiment [6]. Also, the outcome in [7], in [8], in experiment [9] and in experiment [10] was inactive.
Turning to `Cc1c(C(N)=O)cc([N+](=O)[O-])cc1[N+](=O)[O-]`, the result in experiment [11], in experiment [12], in [13], in experiment [14], in experiment [15] and in experiment [16] was inactive. Moreover, the outcome in [17], in experiment [18], in [19] and in experiment [20] was inactive.
As to `N#CCN(CC#N)CCN(CC#N)CC#N`, the result in experiment [1], in experiment [2], in [3], in experiment [4], in experiment [5] and in experiment [6] was inactive. Further, the compound was classed as inactive in experiment [7], in experiment [8], in [9] and in [10].
For the compound `O=[N+]([O-])c1cc(S(=O)(=O)Nc2ccccc2)ccc1Nc1ccccc1`, the AC50 in [11] is 34.8 µM (active); in experiment [12], 30.7 µM (active); in [13] it was 20 µM (active); in [14], 33.5 µM (active); in experiment [17] it was 5.66 µM (active) and 8.09 µM (active); in [18], 20 µM (active). For the same compound, the AC50 in [19] is 22.7 µM (active) and 20 µM (active); in experiment [20] it was 30.8 µM (active) and 29.7 µM (active). Besides, the result in [11], in [12], in experiment [13], in [14], in [15] and in [16] was inactive. In addition, the outcome in experiment [18] was inactive.
